Assay outcomes as filed in PubChem BioAssay.
Tau fibril FP: blocks human tau fibril formation measured by polarization; P10636; K18 P301L tau heparin fibrillization, Alexa594 FP, 6 h; Potency, µM (top dose mostly 57.7 µM), without a hit: top-dose activity, negative = inhibition, hits mostly inhibitors; hit rate 0.39% among 280,000; AID 1468; further: nearly all actives have a fitted effect of over 55% in size
Target sequence (P10636 561-689 P618L limits assumed): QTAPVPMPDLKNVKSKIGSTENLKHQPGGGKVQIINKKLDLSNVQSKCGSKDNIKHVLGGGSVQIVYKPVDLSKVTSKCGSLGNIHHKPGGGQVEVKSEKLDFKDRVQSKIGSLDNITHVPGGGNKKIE
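Quantitative HTS format: compounds meet 15 uM recombinant K18 P301L tau and Alexa 594-tau tracer in 100 mM sodium acetate pH 7; 20 uM heparin triggers fibrillization at 37 C over 6 hr; FP gives the signal.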
Tau ThT inhib: inhibitors of human tau fibril formation, thioflavin T binding; hit rate 2.1% among 270,000; recombinant tau K18 P301L, heparin-induced fibrillization, ThT fluorescence; P10636; Potency, µM (highest dose often 57.4 µM), inactives show at the highest dose activity, negative = inhibition, most hits filed as inhibitors; AID 1460; further: nearly all actives have a fitted effect of over 55% in size
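Aggregation was driven by heparin (20 uM final) acting on recombinant tau […] bearing P301L in 100 mM sodium acetate pH 7; fibrils were detected with Thioflavin T.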
VDR inh: vitamin D3 receptor (human) inhibition. P11473. VDR-SRC2-3 peptide fluorescence polarization, 2 h. AID 504847. Potency, µM, inactives show max response, negative = inhibition, hits mostly inhibitors. hit rate 0.93% among 400,000
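Reagent solutions, kept cold and dark, are dispensed first; compounds are then pinned in at 23 nl, plates briefly spun, and incubated 2 h at ambient temperature. Inhibition of VDR–SRC2-3 peptide binding is read by fluorescence polarization.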
Sfp PPTase inh: inhibitors of Bacillus subtilis Sfp phosphopantetheinyl transferase. Biochemical Sfp PPTase activity, qHTS. Potency, µM, inactives show largest response in the series, negative = inhibition, hits mostly inhibitors. hit rate 3.5% among 310,000. AID 1490;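 further: the enzyme is Sfp with the accession as filed and its product quenches rhodamine fluorescence; 0% = enzyme reaction without inhibitor and -100% = no enzyme wells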
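After 15 min at room temperature with compound, 15 nM Sfp received 5 uM rhodamine-CoA plus 12.5 uM BHQ-2-ybbR (50 mM Hepes pH 7.6, 10 mM MgCl2). Rate came from the fluorescence difference over 30 min, ex 525/em 598 nm.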
Tau fluor cs: counter-screen for tau fibril formation inhibitors; tau K18 P301L Alexa594 fluorescence, heparin fibrillization; Potency, µM (titrated, usually from 57.7 µM), for the others: at the top dose activity change, negative = decrease; hit rate 0.93% among 280,000; further: nearly all actives have a fitted effect of over 55% in size
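Human tau K18 P301L (15 uM unlabeled, 0.24 uM Alexa 594-labeled) in 100 mM sodium acetate pH 7 with 20 uM heparin, 6 hr at 37 C. ThT 30 uM added, 1 hr ambient; Alexa 594 FP and total fluorescence read at 555/632 nm.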
PLK1 PBD block: PLK1 (human) polo-box domain binding inhibition; P53350; Plk1 PBD binding of FITC phosphopeptide, fluorescence polarization; Potency, µM, without a hit: max response, negative = inhibition, usual class: inhibitors; hit rate 2.8% among 360,000; AID 720504; further: series mostly up to about 57 µM; nearly all actives have a fitted effect of over 65% in size
Target sequence (P53350 whole entry, looked up, the tested form may be a part): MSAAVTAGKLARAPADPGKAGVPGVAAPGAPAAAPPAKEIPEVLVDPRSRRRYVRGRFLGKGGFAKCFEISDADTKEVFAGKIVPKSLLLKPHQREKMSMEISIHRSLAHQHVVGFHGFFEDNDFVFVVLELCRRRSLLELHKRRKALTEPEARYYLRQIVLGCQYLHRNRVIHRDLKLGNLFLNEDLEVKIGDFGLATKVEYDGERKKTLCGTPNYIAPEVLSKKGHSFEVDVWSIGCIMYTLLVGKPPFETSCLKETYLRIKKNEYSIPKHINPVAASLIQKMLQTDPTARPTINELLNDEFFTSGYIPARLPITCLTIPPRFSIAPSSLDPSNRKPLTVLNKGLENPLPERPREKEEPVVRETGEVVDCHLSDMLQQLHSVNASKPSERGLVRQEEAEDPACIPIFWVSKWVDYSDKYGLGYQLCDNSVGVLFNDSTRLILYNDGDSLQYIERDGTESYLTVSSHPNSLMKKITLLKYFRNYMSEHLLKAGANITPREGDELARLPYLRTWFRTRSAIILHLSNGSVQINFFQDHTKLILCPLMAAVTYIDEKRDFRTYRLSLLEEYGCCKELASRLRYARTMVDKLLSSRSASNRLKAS
Numbers without * were called inactive; ? = inconclusive; nt = no result shown; [ ] = dose if it differs, or a comment. Compounds with a hit are over-represented: about 6% of the library has one in this group of screens. The call rests on the fitted dose curve; in most records, active means well fitted curve in the direction sought with a large enough effect; inconclusive means small, poorly fitted or top-dose-only effect, or another doubt; inactive means no such curve, though single readings can be large; an effect the other way counts as inactive or inconclusive. Unless noted, on the % scale 0 is the no-effect control and ±100 the full control effect; potency means the concentration at half of the fitted maximal effect.

SMILES	Tau fibril FP	Tau ThT inhib	VDR inh	Sfp PPTase inh	Tau fluor cs	PLK1 PBD block
Nc1ccc(-c2ccccc2)cc1	nt	nt	16.7%	nt	nt	4.3%
O=C1NC(=O)N(c2ccc3c(c2)OCO3)C(=O)/C1=C/c1ccc(N2CCCC2)o1	5.4%	?	7.6%	-8.9%	-8.9%	70.5%
CCC(C)N1C(=O)/C(=C\c2cnc(N(C)C)nc2)C(=O)NC1=S (stereo not drawn)	-7.7%	?	44.7µM*	50.1µM*	-6.3%	6.7µM*
O=C1NC(=O)C(Nc2ccc(Cl)c(Cl)c2)C(=O)N1	nt	nt	39.8µM*	nt	nt	-29.2%
COc1ccc(CCn2c(NN=C3CCCCC3)nc3c2c(=O)[nH]c(=O)n3C)cc1	?	28.2µM*	4.7%	?	?	?
CSc1ncc(/C=C2/C(=O)NC(=O)N(C3CCCCC3)C2=O)cn1	-16.0%	?	20µM*	39.8µM*	-17.7%	10.6µM*
NC(N)=NCCCCCCCCCCN=C(N)N	8.3%	11.4%	-8.1%	?	5.4%	nt
COc1ccc(C(=O)N2CCOCC2)cc1S(=O)(=O)N1CCC(C)CC1	-2.9%	0.5%	13.4%	19.7%	1.8%	-2.8%
CCCCCCCCCCCCCC(=O)O[C@@H]1[C@@H](C)[C@@]2(O)[C@H](C=C(CO)C[C@]3(O)C(=O)C(C)=C[C@@H]23)[C@@H]2C(C)(C)C12OC(C)=O (stereo partly drawn)	0.1%	?	-2.6%	7.2%	-8.5%	nt
O=C(N/N=C/c1c(O)n(-c2ccccc2)c(=S)[nH]c1=O)c1ccccc1	4.4%[0.0958 µM]	nt	9.2%	19.4%	14.7%[0.0958 µM]	1.0%
O=C1NC(=O)N(Cc2ccccc2)C(=O)/C1=C/c1cnc(-c2ccccc2)nc1	?	?	25.1µM*	56.2µM*	-20.9%	6.7µM*
Clc1ccccc1C(c1ccccc1)(c1ccccc1)n1cccn1	nt	nt	-5.4%	-7.1%	nt	nt
Cc1cccc(N2C(=O)/C(=C/c3ccc(CN(CCC#N)S(C)(=O)=O)o3)C(=O)NC2=S)c1	?	25.1µM*	?	12.6µM*	-20.6%	7.52µM*
COc1ccc(-n2c(SCCN(C)C)nc3ccccc3c2=O)cc1	11.9%	0.6%	10.7%	-7.3%	9.7%	-0.9%
O=C1NC(=O)C(=Cc2ccc3c(c2)OCO3)C(=O)N1	?	?	nt	50.1µM*	1.8%	nt
CCCCCCCCCCCCCC(=O)OC1C(C)[C@@]2(O)C(C=C(CO)C[C@]3(O)C(=O)C(C)=C[C@H]23)[C@@H]2C(C)(C)[C@]12OC(C)=O (stereo partly drawn)	-6.9%	-1.6%	-5.4%	1.8%	-7.1%	nt
Cc1cc(C=C2C(=O)N(C)C(=S)N(C)C2=O)c(C)n1C1CCCCC1	-9.6%	?	-2.3%	?	-19.3%	?
COc1ccc(OC)c(C2C(C#N)=C(N)Oc3c2c(C)nn3-c2ccc(C)cc2)c1 (stereo not drawn)	-8.8%	?	-16.6%	17.3%	?	29.9µM*
Nc1ccc(C2(c3ccc(N)cc3)c3ccccc3-c3ccccc32)cc1	?	?	?	0.8%	14.1µM*[quencher]	-7.4%
O=C1NC(=O)N(c2ccc3c(c2)OCO3)C(=O)/C1=C/c1cccs1	-0.5%	?	79.4µM*	11.2µM*	-17.7%	2.12µM*
CC1CCN(S(=O)(=O)c2ccc(NN=C(C#N)C#N)cc2)CC1	-2.0%	14.1µM*	nt	15.6%	?	nt
Cc1cc2oc(=O)cc(-c3ccccc3)c2c(C)c1-c1ccc(CO)cc1	-12.1%[81.3 µM]	-8.4%[81.4 µM]	?	126µM*	-17.9%[81.3 µM]	-0.4%
CCOc1cc(C2C(C#N)=C(N)Oc3c2c(=O)oc2ccccc32)ccc1OC(=O)c1cccs1 (stereo not drawn)	?	-10.7%	-3.2%	50.1µM*	?	5.8%
Cc1c(N=Nc2c(O)[nH]c(=O)[nH]c2=O)c(=O)n(-c2ccccc2)n1C	?	?	-0.3%	44.7µM*	-7.4%	0.9%
CCCCCn1c(=O)c(C(=O)Nc2cnccn2)c(O)c2ccccc21	-8.1%	-3.5%	11.6%	15.7%	-14.8%	21.2µM*
SMILES	Tau fibril FP	Tau ThT inhib	VDR inh	Sfp PPTase inh	Tau fluor cs	PLK1 PBD block
CC1O[C@@H](OC2CC[C@@]3(C=O)C4CC[C@]5(C)C(C6=CC(=O)OC6)CC[C@@]5(O)C4CC[C@]3(O)C2)C(O)C(O)C1O (stereo partly drawn)	3.4%	7.8%	-7.1%	3.2%	4.5%	nt
CCOC(=O)N1CCN(/[N+]([O-])=N/Oc2ccc([N+](=O)[O-])cc2[N+](=O)[O-])CC1C (stereo not drawn)	nt	nt	56.2µM*	-9.3%	nt	nt
Cc1cc(/C=C2\C(=O)NC(=O)N(Cc3ccco3)C2=O)c(C)n1-c1ccc(C(=O)O)cc1	-7.5%	?	9.4%	5.8%	-9.6%	?
Cc1ccc2c(Cl)cc(Cl)c(O)c2n1	?	-0.6%	-12.2%	9.6%	-11.0%	-19.5%
Cc1ccc(O)c(C(CCN(C(C)C)C(C)C)c2ccccc2)c1 (stereo not drawn)	-3.6%	1.2%	-3.9%	9.3%	-2.8%	nt
O=C(Cn1cc(C=C2C(=O)NC(=O)NC2=O)c2ccccc21)NCC1CCCO1 (stereo not drawn)	nt	nt	-6.8%	7.9%	nt	?
O=C(N/N=C/c1c(O)n(C2CC2)c(=S)[nH]c1=O)c1ccccc1O	4.4%	?	-3.3%	16.9%	-17.0%	-2.1%
N#CC(C#N)=NNc1ccc(S(N)(=O)=O)cc1	-8.7%	10µM*	?	4.0%	-27.1%	23.8µM*
COc1ccc(CCNCc2ccc3c(c2)n(C)c(=O)n3C)cc1	-8.3%	-6.7%	-6.3%	nt	-6.7%	nt
CC1=CC(c2ccccc2)NC(=S)N1 (stereo not drawn)	11.3%	3.3%	79.4µM*	?	0.7%	?
CCC(C)N1C(=O)/C(=C\c2ccc(N3CCCCCC3)cc2)C(=O)NC1=S (stereo not drawn)	-6.8%	?	-7.7%	?	-5.7%	?
COC(=O)c1ccc(C(c2c(C)[nH][nH]c2=O)c2c(C)[nH][nH]c2=O)cc1	nt	nt	?	-13.5%	nt	21.2µM*
CCCCCCCCn1sccc1=O	nt	nt	3.55µM*	nt	nt	4.74µM*
O=C(O)c1ccc[nH]c1=S	?	?	8.7%	8.91µM*	-17.1%	?
COc1ccc(C(=O)NCCn2cc(SCc3ccc(C(F)(F)F)cc3)c3ccccc32)cc1OC	-12.6%	?	-5.4%	nt	?	nt
CCCCN1C(=O)NC(=O)/C(=C/c2cnc(SC)nc2)C1=O	-13.2%	?	25.1µM*	25.1µM*	-18.2%	8.44µM*
N#CC1=C(N)Oc2c(c(=O)oc3ccccc23)C1c1cccnc1 (stereo not drawn)	-12.2%	2.9%	-15.9%	-7.9%	4.4%	0.3%
CCc1ccc(N2C(=O)NC(=O)/C(=C\c3cc(C)n(-c4cc(C(=O)O)cc(C(=O)O)c4)c3C)C2=O)cc1	nt	nt	-13.3%	-6.9%	nt	?
O=C1NC(=S)NC(=O)C1Nc1ccc(Cl)cc1	nt	nt	?	nt	nt	2.99µM*
